According to ChEMBL document CHEMBL3433997, “St. Jude Leishmania screening dataset” (2016):

What follows are compounds tested against Hexose transporter 1 (Plasmodium falciparum) (UniProt O97467) (assay: ST_JUDE_LEISH: Cytotoxicity at 2uM final concentration against transgenic Leishmania Mexicana promastigotes LmPfHT that are glucose transport deficient and complemented with the Plasmodium falciparum hexose transporter. Activity is measured by DNA content using SYBR green in vitro).
Format: functional
`CC(C)c1ccc(CN2CCC(CNC(=O)c3cc(-c4cccc(F)c4)cs3)C2)cc1` (configuration not stated) gave an inhibition of -1.08%. In the case of `Cc1ccc(CNC(=O)[C@H](CCCN)Nc2cc(C)nc(NCC3CCCCC3)n2)cc1`, the inhibition is reported as 1.17%. In the case of `CC(=O)Nc1ccc(CN2CCC(NC(=O)c3ccc(-c4cccc(Cl)c4)s3)CC2)cc1`, the inhibition is reported as -0.15%. Compound `CCCC(CNCc1cccc(OCC)c1)CNc1cc(=O)c2ccccc2[nH]1` (configuration not stated) has an inhibition of -0.45%. Compound `Cc1ccc(NC(=O)N2CCCN(CCCCCNC(=O)/C=C/c3ccc(Cl)c(Cl)c3)CC2)cc1C` has an inhibition of -1.17%. Work on `Cc1cc(NCC2CCN(CC3CCCCC3)C2)nc(Nc2ccc(Cl)cc2)n1` (configuration not stated) yielded an inhibition of 5.29%. With `CC(C)C(=O)NC(c1ccc(N(C)C)cc1)c1cc(Cl)c2cccnc2c1O` (configuration not stated) the inhibition was 4.2%. In the case of `COc1ccc2nccc([C@@H](O)CN3CCC(NC(=O)c4ccc(Oc5ccccc5)cc4)CC3)c2c1`, the inhibition is reported as 8.83%. `COc1ccc(-c2ccc(CN(C)C3CCC(NC(=O)c4cc5ccccc5[nH]4)CC3)cc2)cn1` (configuration not stated) gave an inhibition of -1.14%. With `CC(C)(C)c1cc2cc(Nc3ccnc4cc(-c5nccs5)ccc34)ccc2[nH]1` the inhibition was 7.87%. With `Cc1ccc(NC(=O)N2CCCN(CCCCCNC(=O)/C=C/c3ccc(Cl)c(Cl)c3)CC2)cc1` the inhibition was -0.68%. In the case of `COCCn1ccc2c3c(N)nc(N)nc3ccc21`, the inhibition is reported as 3.61%. `CC(C)(C)c1ccc(CN2CCC(NC(=O)c3ccc(-c4cccc(F)c4)s3)CC2)cc1` was tested, and the inhibition was -2.33%. `O=C(Nc1cccc(CN2CCCN(Cc3cccc(O)c3)CC2)c1)c1cc2ccccc2s1` gave an inhibition of -0.1%. `N#Cc1ccccc1S(=O)(=O)N1CCCC(CNC(=O)[C@H](CC2CCCCC2)NC(=O)c2cc3ccccc3s2)C1` (some centres not stated) gave an inhibition of 2.15%. Work on `CN1CCCN(Cc2cccc(-c3ccc(NC(=O)c4cccc(Cl)c4)cc3)c2)CC1` yielded an inhibition of 80%. With `COc1ccc(-c2nnc(Sc3ccc(C#N)c([N+](=O)[O-])c3)n2CCC(C)C)cc1` the inhibition was 5.04%. `Cn1nccc1C(=O)NCCNCc1ccc(-c2cccc(-c3nc4cc(F)ccc4[nH]3)c2)cc1` was tested, and the inhibition was -4.29%. `CCOc1ccc(C2CCN(CCN3CCC(NC(=O)c4ccc(-c5ccc(C(F)(F)F)cc5)cc4)CC3)CC2)c(OCC2CC2)c1` gave an inhibition of 3%. In the case of `Cc1ccccc1OCCCN1CCN(CC(c2ccc(F)cc2)N2CCN(C(C)C)CC2)CC1` (configuration not stated), the inhibition is reported as 12.5%. With `COc1ccc2nccc([C@@H](O)CN3CCC(NC(=O)C(c4cc5ccccc5o4)N4CCN(C(c5ccccc5)c5ccccc5)CC4)CC3)c2c1` (some centres not stated) the inhibition was 1.55%. `Nc1ncc(-c2ccsc2)c2ccc(-c3cnc[nH]3)cc12` showed an inhibition of 0.14%. `CC(C)(C)c1ccc(CN2CCC(NC(=O)c3ccc(-c4cccc(C(F)(F)F)c4)s3)CC2)cc1` showed an inhibition of -0.78%. `CCOc1cc(C(=O)Nc2ccc3nc(N(CC)CC)cc(C)c3c2)cc(OCC)c1OCC` gave an inhibition of -0.88%. For `O=C(/C=C/c1ccc(Cl)c(Cl)c1)NCCCCCN1CCC(NC(=O)Nc2cccc(C(F)(F)F)c2)CC1`, the inhibition was -0.93%. Work on `O=C(Nc1cccnc1)c1ccc(-c2cc3ccncc3cc2OC2CCNCC2)s1` yielded an inhibition of 2.54%. With `CC(C)CNc1c2c(nc3cnn(-c4c5c(nc6cn[nH]c46)CCCC5)c13)CCCC2` the inhibition was -1.12%. Work on `CCCCN1CCN(c2cc(NS(=O)(=O)c3ccc(C(=O)Nc4ccc(C(F)(F)F)cc4)cc3)ccc2OC)CC1` yielded an inhibition of 5.5%. Compound `Cc1cc(F)ccc1-c1nc(NCCCN2CCCC2=O)nc2c1ccc(=O)n2-c1c(F)cccc1F` has an inhibition of 12.9%. `CCCC(C)NC(=O)/C=C/c1ccccc1-c1cccc(OC)c1` (configuration not stated) was tested, and the inhibition was -0.01%. Work on `CS(=O)(=O)Nc1cccc(-c2cnc3[nH]cc(-c4cc(N)cc(C(=O)O)c4)c3c2)c1` yielded an inhibition of 1.94%. With `Fc1ccc2[nH]c(-c3ccc(-c4ccc(CNCc5cnn(-c6ccccc6)n5)cc4)cc3)nc2c1` the inhibition was -1.57%. With `CCCCCN1C(=O)C(c2ccccc2)(c2ccccc2)N=C1N` the inhibition was 2.96%. `CCCCCC(C)(C)NC[C@@H](O)[C@H](Cc1ccccc1)NC(=O)c1cc(NCC)cc(N2CCCC2=O)c1` was tested, and the inhibition was 0.68%. With `CCN(CC)CCN(Cc1ccc(-c2ccc(C(F)(F)F)cc2)cc1)C(=O)CN1C(CCc2cccc(F)c2F)=NS(=O)(=O)c2ccccc21` the inhibition was -0.42%. `Cc1ccc(OCC2CCN(c3ncc(C(=O)NCCCN4CCCC4=O)cc3Cl)CC2)cc1` showed an inhibition of -1.22%. `O=[N+]([O-])c1ccc(-n2nc(-c3cccnc3)n(Cc3ccco3)c2=S)c(Cl)c1` was tested, and the inhibition was -1.09%. Work on `COc1ccccc1N1CCN(C(C(=O)NCc2ccc3c(c2)OCO3)c2ccc(C)cc2)CC1` (configuration not stated) yielded an inhibition of -0.2%.

Each compound was assayed against Glucose transporter (Leishmania mexicana) (UniProt O61059) (assay: ST_JUDE_LEISH: Cytotoxicity at 2uM final concentration against transgenic Leishmania Mexicana promastigotes LmGT2 that are glucose transport deficient and complemented with the L. Mexicana glucose transporter 2. Activity is measured by DNA content using SYBR green in vitro).
Format: functional
`Cc1ccc(CNC(=O)[C@H](CCCN)Nc2cc(C)nc(NCC3CCCCC3)n2)cc1` was tested, and the inhibition was 0.32%. `CC(=O)Nc1ccc(CN2CCC(NC(=O)c3ccc(-c4cccc(Cl)c4)s3)CC2)cc1` gave an inhibition of 2.8%. Compound `Cc1cc(NCC2CCN(CC3CCCCC3)C2)nc(Nc2ccc(Cl)cc2)n1` (configuration not stated) has an inhibition of 2.45%. `CC(C)C(=O)NC(c1ccc(N(C)C)cc1)c1cc(Cl)c2cccnc2c1O` (configuration not stated) showed an inhibition of 1.29%. `COc1ccc2nccc([C@@H](O)CN3CCC(NC(=O)c4ccc(Oc5ccccc5)cc4)CC3)c2c1` showed an inhibition of 1.34%. `COc1ccc(-c2ccc(CN(C)C3CCC(NC(=O)c4cc5ccccc5[nH]4)CC3)cc2)cn1` (configuration not stated) was tested, and the inhibition was -1.54%. `CC(C)(C)c1cc2cc(Nc3ccnc4cc(-c5nccs5)ccc34)ccc2[nH]1` was tested, and the inhibition was 5.41%. Compound `COCCn1ccc2c3c(N)nc(N)nc3ccc21` has an inhibition of 2.26%. `CC(C)(C)c1ccc(CN2CCC(NC(=O)c3ccc(-c4cccc(F)c4)s3)CC2)cc1` showed an inhibition of 2.67%. For `N#Cc1ccccc1S(=O)(=O)N1CCCC(CNC(=O)[C@H](CC2CCCCC2)NC(=O)c2cc3ccccc3s2)C1` (some centres not stated), the inhibition was 0.55%. For `CN1CCCN(Cc2cccc(-c3ccc(NC(=O)c4cccc(Cl)c4)cc3)c2)CC1`, the inhibition was 69.1%. Compound `COc1ccc(-c2nnc(Sc3ccc(C#N)c([N+](=O)[O-])c3)n2CCC(C)C)cc1` has an inhibition of -0.81%. With `Cn1nccc1C(=O)NCCNCc1ccc(-c2cccc(-c3nc4cc(F)ccc4[nH]3)c2)cc1` the inhibition was -1.92%. Work on `CCOc1ccc(C2CCN(CCN3CCC(NC(=O)c4ccc(-c5ccc(C(F)(F)F)cc5)cc4)CC3)CC2)c(OCC2CC2)c1` yielded an inhibition of 2.81%. For `Cc1ccccc1OCCCN1CCN(CC(c2ccc(F)cc2)N2CCN(C(C)C)CC2)CC1` (configuration not stated), the inhibition was 14.9%. In the case of `COc1ccc2nccc([C@@H](O)CN3CCC(NC(=O)C(c4cc5ccccc5o4)N4CCN(C(c5ccccc5)c5ccccc5)CC4)CC3)c2c1` (some centres not stated), the inhibition is reported as 1.41%. `Nc1ncc(-c2ccsc2)c2ccc(-c3cnc[nH]3)cc12` gave an inhibition of -0.37%. Work on `CC(C)(C)c1ccc(CN2CCC(NC(=O)c3ccc(-c4cccc(C(F)(F)F)c4)s3)CC2)cc1` yielded an inhibition of -5.64%. Compound `CCOc1cc(C(=O)Nc2ccc3nc(N(CC)CC)cc(C)c3c2)cc(OCC)c1OCC` has an inhibition of -3.87%. `O=C(Nc1cccnc1)c1ccc(-c2cc3ccncc3cc2OC2CCNCC2)s1` gave an inhibition of 2.16%. `CC(C)CNc1c2c(nc3cnn(-c4c5c(nc6cn[nH]c46)CCCC5)c13)CCCC2` gave an inhibition of -2.14%. For `CCCCN1CCN(c2cc(NS(=O)(=O)c3ccc(C(=O)Nc4ccc(C(F)(F)F)cc4)cc3)ccc2OC)CC1`, the inhibition was 0.69%. In the case of `Cc1cc(F)ccc1-c1nc(NCCCN2CCCC2=O)nc2c1ccc(=O)n2-c1c(F)cccc1F`, the inhibition is reported as 11.1%. `CS(=O)(=O)Nc1cccc(-c2cnc3[nH]cc(-c4cc(N)cc(C(=O)O)c4)c3c2)c1` showed an inhibition of -0.41%. With `Fc1ccc2[nH]c(-c3ccc(-c4ccc(CNCc5cnn(-c6ccccc6)n5)cc4)cc3)nc2c1` the inhibition was -1.56%. Compound `CCCCCN1C(=O)C(c2ccccc2)(c2ccccc2)N=C1N` has an inhibition of 4.92%. `CCCCCC(C)(C)NC[C@@H](O)[C@H](Cc1ccccc1)NC(=O)c1cc(NCC)cc(N2CCCC2=O)c1` showed an inhibition of -1.82%. For `CCN(CC)CCN(Cc1ccc(-c2ccc(C(F)(F)F)cc2)cc1)C(=O)CN1C(CCc2cccc(F)c2F)=NS(=O)(=O)c2ccccc21`, the inhibition was -3.12%. With `Cc1ccc(OCC2CCN(c3ncc(C(=O)NCCCN4CCCC4=O)cc3Cl)CC2)cc1` the inhibition was 0.72%.
